Screening data from PubChem BioAssay.
This is a sample that favours compounds with a hit; in the whole collection about 11% have one here.
JMJD2A Tudor inh: qHTS Assay for Inhibitors of JMJD2A-Tudor Domain; Lysine-specific demethylase 4A (Homo sapiens), O75164; AlphaScreen JMJD2A-Tudor / H3K4me3 peptide binding; Potency, µM (highest dose often 114 µM), for inactives: top-dose activity change, negative = inhibition, hits mostly inhibitors; 390,000 tested, 4.4% active; further: on the % scale 0 is the no-effect control and ±100 the full control effect; nearly all actives have a fitted effect of over 50% in size
G9a inh: qHTS Assay for Inhibitors of Histone Lysine Methyltransferase G9a; 350,000 tested, 8.8% active; Histone-lysine N-methyltransferase EHMT2 (Homo sapiens), Q96KQ7; G9a H3K9 monomethylation, AlphaScreen, 2 h; Potency, µM (doses to about 102 µM), inactives show at the highest dose activity, negative = inhibition, most hits filed as inhibitors; further: on the % scale 0 is the no-effect control and ±100 the full control effect; nearly all actives have a fitted effect of over 75% in size
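Enzyme 20 nM + cpd, 15 min RT; add b-H3K9 pep 500 nM / SAM 20 uM; 2 h RT; anti-H3K9me1 Ab 0.5 ug/mL + SA donor / anti-rabbit acceptor beads 20 ug/mL each, 10 min; AlphaScreen read.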
L3MBTL1 inh: qHTS Assay for the Inhibitors of L3MBTL1. 230,000 tested, 0.66% active. Lethal(3)malignant brain tumor-like protein 1 (Homo sapiens), Q9Y468. AID 485360, 2010. Potency, µM (top dose mostly 57.1 µM), inactives show top-dose activity, negative = inhibition, hits mostly inhibitors. AlphaScreen L3MBTL1–H3K9me1 peptide binding; further: on the % scale 0 is the no-effect control and ±100 the full control effect; nearly all actives have a fitted effect of over 60% in size
Target sequence (Q9Y468 whole entry, looked up): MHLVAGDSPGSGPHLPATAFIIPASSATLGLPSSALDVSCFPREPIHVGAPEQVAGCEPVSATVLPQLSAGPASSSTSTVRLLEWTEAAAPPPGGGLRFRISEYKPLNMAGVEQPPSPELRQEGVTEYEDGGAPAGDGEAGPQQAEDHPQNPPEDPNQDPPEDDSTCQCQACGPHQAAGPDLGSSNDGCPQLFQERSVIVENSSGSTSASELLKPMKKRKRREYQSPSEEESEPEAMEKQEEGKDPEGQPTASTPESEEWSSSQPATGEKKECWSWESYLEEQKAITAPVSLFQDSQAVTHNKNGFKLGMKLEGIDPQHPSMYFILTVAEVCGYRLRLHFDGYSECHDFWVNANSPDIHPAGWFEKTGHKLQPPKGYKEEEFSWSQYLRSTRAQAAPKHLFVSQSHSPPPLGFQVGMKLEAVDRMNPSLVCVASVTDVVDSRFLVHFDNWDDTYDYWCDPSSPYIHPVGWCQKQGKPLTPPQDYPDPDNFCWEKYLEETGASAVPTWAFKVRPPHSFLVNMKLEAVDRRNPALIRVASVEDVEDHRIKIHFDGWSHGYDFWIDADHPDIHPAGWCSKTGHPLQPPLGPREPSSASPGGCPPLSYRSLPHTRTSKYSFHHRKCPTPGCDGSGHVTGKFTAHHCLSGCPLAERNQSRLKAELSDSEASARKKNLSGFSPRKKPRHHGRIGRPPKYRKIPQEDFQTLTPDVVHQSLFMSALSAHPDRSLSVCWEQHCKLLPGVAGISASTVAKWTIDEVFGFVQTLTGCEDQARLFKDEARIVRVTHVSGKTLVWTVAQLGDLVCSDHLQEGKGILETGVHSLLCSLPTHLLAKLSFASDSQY
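AlphaScreen proximity signal between nickel-chelate acceptor and streptavidin donor beads (final 10 ug/mL) reports binding of 50 nM L3MBTL1 to 75 nM biotin-H3 K9me1 peptide; complex incubated with compounds 30 min at room temperature; cefsulodin titration as control.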
BAZ2B block: qHTS Assay for Inhibitors of BAZ2B; Potency, µM (doses to about 114 µM), for inactives: top-dose activity change, negative = inhibition, actives largely listed as inhibitors; AlphaScreen BAZ2B-H3K14Ac peptide displacement; 360,000 tested, 4.4% active; further: on the % scale 0 is the no-effect control and ±100 the full control effect; nearly all actives have a fitted effect of over 60% in size
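Inhibition is scored as reduced AlphaScreen emission. The BAZ2B/b-H3(5-23)K14Ac complex (50 nM each) in PBS pH 7.4, 0.01% Tween-20 meets compound (up to 110 uM) for 30 min at RT before bead addition.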
HP1b binding inh: HTS for Inhibitors of HP1-beta Chromodomain Interactions with Methylated Histone Tails | AlphaScreen HP1-beta / biotin-H3K9me3 peptide binding | Potency, µM (titrated, usually from 114 µM), for the others: at the highest dose activity change, negative = inhibition, most hits filed as inhibitors | 390,000 tested, 0.56% active | AID 540317, 2011; further: nearly all actives have a fitted effect of over 70% in size
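HP1-beta protein (50 nM final) preincubated 30 min at room temperature with biotinylated H3(1-18)K9me3 peptide (50 nM) in PBS pH 7.4, 0.01% Tween-20, then compound added for 30 min. AlphaScreen streptavidin donor/nickel chelate acceptor beads (10 ug/mL final), 30 min dark, luminescence read.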
An asterisk follows results filed as active; ? = inconclusive; . = no result shown; [ ] = another dose, or the depositor's remark. The call rests on the fitted dose curve; in most records, active means well fitted inhibition curve with a large enough effect; inconclusive means small, poorly fitted or top-dose-only effect; inactive means no such curve, though single readings can be large or run the other way. Potency means the concentration at half of the fitted maximal effect.

SMILES	JMJD2A Tudor inh	G9a inh	L3MBTL1 inh	BAZ2B block	HP1b binding inh
COc1cc(-c2nc(-c3ccccc3)c(-c3cc([N+](=O)[O-])ccc3C)[nH]2)cc(OC)c1OC	?	10µM*	-30%	?	-30%
COc1ccccc1NC(=O)c1oc2ccccc2c1NC(=O)Cc1ccccc1	-15%	-35%[59 µM]	.	-2%	35%
CCc1c(C)c2ccc(O)c(CN3CCN(c4cc(Cl)ccc4C)CC3)c2oc1=O	-15%	-4%[59 µM]	.	2%	4%
CCCCCC(=O)NNC(=S)NC(=O)c1cccc([N+](=O)[O-])c1	35µM*	7.9µM*	-4%	-33%	-18%
CCCN1C(=O)c2cc(C(=O)NC3CCCCCC3)ccc2C1O (stereo unspecified)	-7%	?	-2%	0%	17%
O=C(CN1C(=O)NC2(CCCc3ccccc32)C1=O)N1CCCCC1 (stereo unspecified)	-6%	50µM*	-4%	8%	11%
Cc1ccc2c(c1)NC(=O)C(CC(=O)NCc1cccnc1)O2 (stereo unspecified)	-8%	32µM*	.	3%	44%
Cc1ccc(-c2nc(Nc3cccc(O)c3)c3ccccc3n2)cc1	-18%	18%	.	?	19%
Cc1ccc(C(c2c(C)[nH][nH]c2=O)c2c(C)[nH][nH]c2=O)cc1[N+](=O)[O-]	-9%	?	1%	-3%	27%
CCN(CC)c1ccc(-c2sc(Nc3ccccc3)n[n+]2-c2ccc(F)cc2)cc1	56µM*	45µM*	-9%	28µM*	-13%
Oc1c(CN2CCOCC2)cc(-c2ccccc2)cc1CN1CCOCC1	-25%	0%	-5%	-37%	21%
c1ccc(Nc2nc(NCc3ccco3)c3ccccc3n2)cc1	50µM*	50µM*	-19%	?	?
CCc1nn2c(=O)cc(COC(=O)c3cccs3)nc2s1	-12%	4%[59 µM]	.	-13%	61%
Cc1cc(OCCOCCNC(C)C)cc(C)c1Cl	3.2µM*	?	.	79µM*	-18%
Cc1cccc(-c2nnc3n(CCc4ccccc4)c(=O)c4ccccc4n23)c1	-18%	-28%[59 µM]	.	1%	18%
Clc1cccc(-c2ccc(-c3nc4ccccn4c3NCc3ccccc3)cc2)c1	?	.	?	.	-7%
Cn1c(-[n+]2c(-c3ccccc3)cc(-c3ccccc3)cc2-c2ccccc2)nc2cc([N+](=O)[O-])ccc21	-10%	1.8µM*	-14%	40µM*	17%
Cc1nn(-c2ccc3nnc(C)n3n2)c(C)c1CCC(=O)Nc1ccc(OC(F)(F)F)cc1	-7%	4%[59 µM]	.	3%	14%[57 µM]
Cc1cccc(-n2cc(CN3CCN(Cc4nccn4C)CC3)c(-c3cccc(F)c3)n2)c1	?	.	-9%	?	-10%
CN(C)c1ccc(C(=O)OCC(=O)Nc2cccc(S(=O)(=O)N3CCCC3)c2)cc1	-23%	.	-11%	.	4%
COc1ccc(-c2ncc3ccccn23)cc1OC	3.5µM*	14µM*	5%	32µM*	?
COc1ccc(NC2c3ncccc3C(=O)N2Cc2cccs2)cc1 (stereo unspecified)	?	50µM*	-1%	71µM*	?
Cc1ccc(/C=C/c2onc(C)c2S(=O)(=O)N2CCC(C(=O)Nc3cccc(C#N)c3)CC2)cc1	-16%	12%[59 µM]	.	1%	14%[57 µM]
Cc1ccc(C(=O)c2c3ccc(N)cc3nn2CCC(N)=O)cc1	?	45µM*	-9%	?	13%
Cn1c(=O)[nH]c(=O)c2c1nc(SCC(O)CCl)n2Cc1ccccc1 (stereo unspecified)	-13%	.	5%	8%	-1%
COc1ccc(OC)c(-c2nc(Nc3ccccc3C)sc2CC(=O)O)c1	-14%	?	.	-27%	50%
O=C(Nc1ccc(Cl)cc1C(=O)NCCN1CCOCC1)c1ccco1	-16%	-36%[59 µM]	9%	-2%	43%
